Measured values from PubChem BioAssay (NCI).
The panel holds about 83,000 compounds, 20% with a hit somewhere; the sample as a whole holds those more often.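 Step 1: grow cells in 96-well plates. Step 2: add test compound at a single concentration. Step 3: incubate 48 h. Step 4: record percent growth.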 Active and inactive are the calls of the source. The calls were made as follows: active = growth percent below 10; inactive = the rest.

How the values were obtained:
Assay in all cases: NCI-60 one-dose screen, 48 h (100 = growth as untreated, 0 = no growth, -100 = all killed)
Settings in all cases: 10 µM unless noted
[1] = test system: SK-MEL-2 melanoma
[2] = test system: EKVX NSCLC
[3] = test system: SN12C renal
[4] = test system: UO-31 renal
[5] = test system: TK-10 renal
[6] = test system: ACHN renal
[7] = test system: CAKI-1 renal
[8] = test system: A498 renal
[9] = test system: CCRF-CEM leukemia
[10] = test system: MOLT-4 leukemia
[11] = test system: SR leukemia
[12] = test system: RPMI-8226 leukemia
[13] = test system: OVCAR-8 ovarian
[14] = test system: OVCAR-5 ovarian
[15] = test system: OVCAR-4 ovarian
[16] = test system: SK-OV-3 ovarian
[17] = test system: IGROV1 ovarian
[18] = test system: OVCAR-3 ovarian
[19] = test system: NCI/ADR-RES ovarian
[20] = test system: HS 578T breast

Measured: growth

CCOc1cc2ncc(C#N)c(Nc3ccc(OCc4cccc(F)c4)c(Cl)c3)c2cc1NC(=O)CC1CCSS1 (stereo not given)
active: [9] 9.64% | [10] -25.2% | [11] -9.65% | [15] -33.3% | [16] -93.6% | [17] -2.65%
inactive: [1] 25.9% | [2] 27.3% | [3] 46% | [4] 39.3% | [5] 38.6% | [6] 59.7% | [7] 43% | [8] 64% | [12] 62.4% | [13] 44.2% | [14] 84.1% | [18] 37.3% | [19] 78.9%

O=C1c2cccc3cccc(c23)C(=O)N1CCCCCN1CCN(CCCCCOc2ccc(-c3nc4ccc(N5CCOCC5)cc4[nH]3)cc2)CC1
active: [4] 4.03% | [9] -17.9% | [10] -54.4% | [11] -44.1% | [12] -59%
inactive: [1] 87.4% | [2] 105% | [3] 108% | [5] 106% | [6] 111% | [7] 59.4% | [8] 117% | [13] 10.6% | [14] 158% | [15] 83.2% | [16] 135% | [17] 44.3% | [18] 105% | [19] 25.9%

Cc1nn(-c2ccc(F)cc2)c2ncnc(Nc3ccc(NC(=O)Nc4ccc(Cl)c(C(F)(F)F)c4)cc3)c12
inactive: [2] 43.9% | [3] 27.2% | [4] 40.1% | [5] 26.5% | [7] 12.4% | [8] 37.9% | [9] 28.9% | [10] 26.4% | [11] 46.1% | [12] 19.3% | [13] 35.4% | [14] 70.8% | [15] 23.8% | [16] 65.7% | [17] 31% | [19] 38.2%
active: [1] -7.22% | [6] 3.49% | [18] -4.21%

OCc1ccc(N2CCc3cccc(F)c3C2)cc1Cl
active: [5] -0.0842% [0.1 µM] | [8] -16.3% [0.1 µM] | [14] -11.7% [0.1 µM]
inactive: [1] 91.1% [0.1 µM] | [2] 104% [0.1 µM] | [3] 92.9% [0.1 µM] | [4] 91.6% [0.1 µM] | [6] 108% [0.1 µM] | [7] 63.5% [0.1 µM] | [9] 96% [0.1 µM] | [10] 100% [0.1 µM] | [11] 87.6% [0.1 µM] | [12] 71.4% [0.1 µM] | [13] 91.4% [0.1 µM] | [15] 32.7% [0.1 µM] | [16] 72.5% [0.1 µM] | [17] 21.2% [0.1 µM] | [18] 11.8% [0.1 µM] | [20] 99.2% [0.1 µM] | [19] 87% [0.1 µM]

O=c1c(F)cn(Cc2ccccc2CCl)c(=O)n1Cc1ccccc1CCl
inactive: [8] 76.3% | [16] 10.3%
active: [1] 4.2% | [2] -4.31% | [3] -26.5% | [4] -80.4% | [5] -30.8% | [6] -81.8% | [7] -84.5% | [9] -42.9% | [10] -40.3% | [11] -57.5% | [12] -48.6% | [13] -20.3% | [14] -76.8% | [15] -15.3% | [17] -37.3% | [18] -44.6% | [20] -3.05% | [19] -9.91%

O=C(CN1C(=O)/C(=C/c2ccc(Cl)cc2)SC1=S)NCCCN1CCOCC1
inactive: [1] 111% | [2] 90.7% | [3] 94.7% | [4] 83.2% | [5] 117% | [6] 94.6% | [7] 89.4% | [8] 104% | [9] 105% | [10] 102% | [11] 97.8% | [12] 96% | [13] 103% | [14] 103% | [15] 93.5% | [16] 97.8% | [17] 108% | [18] 101% | [19] 99.9%

CN1CCN(CCCOc2cccc3nc(Nc4ccc(Cl)c(F)c4)ccc23)CC1
inactive: [1] 83.7% | [2] 61.7% | [3] 63.7% | [4] 22.5% | [5] 88.4% | [6] 10.5% | [7] 56.2% | [8] 55.4% | [9] 19.3% | [12] 23.9% | [13] 85% | [14] 58.6% | [15] 65.4% | [16] 82.7% | [17] 65.7% | [18] 69.9% | [20] 52.7% | [19] 49.7%
active: [10] -22% | [11] -16%

O=[N+]([O-])c1ccc(Nc2nc(NCCN3CCOCC3)ncc2[N+](=O)[O-])cc1
inactive: [1] 93.7% | [2] 88.2% | [3] 90.2% | [4] 63.9% | [5] 76.5% | [6] 80.9% | [7] 56.7% | [8] 79.1% | [9] 98.1% | [10] 103% | [11] 107% | [12] 100% | [13] 99.5% | [14] 98.6% | [15] 85.4% | [16] 93.4% | [17] 81% | [18] 102% | [19] 89.8%

COc1cc2c(cc1-c1c(C)noc1C)ncc1nc(C3CCC(F)(F)CC3)n([C@H](C)COC(F)F)c12
active: [8] -22.8%
inactive: [1] 65.7% | [2] 48.1% | [3] 51% | [4] 25.3% | [5] 27.1% | [6] 37.5% | [7] 35.4% | [9] 50.3% | [10] 48.9% | [11] 22.7% | [12] 18.5% | [13] 44.3% | [14] 82.5% | [15] 48.1% | [16] 10.5% | [17] 40.6% | [18] 39.6% | [19] 40.1%

C#CCOc1ccc2ncnc(N3CCC(NC(=O)CCl)CC3)c2c1
inactive: [1] 69.6% [8.25 µM] | [2] 72.7% [8.25 µM] | [3] 63.6% [8.25 µM] | [4] 40.6% [8.25 µM] | [5] 69% [8.25 µM] | [6] 57.6% [8.25 µM] | [7] 71.4% [8.25 µM] | [8] 29.9% [8.25 µM] | [9] 39.8% [8.25 µM] | [10] 40.9% [8.25 µM] | [11] 62.6% [8.25 µM] | [12] 44.4% [8.25 µM] | [13] 76.3% [8.25 µM] | [14] 100% [8.25 µM] | [15] 36.5% [8.25 µM] | [16] 69.6% [8.25 µM] | [17] 51.4% [8.25 µM] | [18] 68.2% [8.25 µM] | [20] 46.7% [8.25 µM] | [19] 88.2% [8.25 µM]

COC(=O)c1cccc(NC(=O)c2ccc(-c3cccc(N)c3)o2)c1
inactive: [1] 98.3% | [2] 94.5% | [3] 94% | [4] 83% | [5] 125% | [6] 102% | [7] 91.3% | [8] 105% | [9] 71.7% | [10] 85.9% | [11] 95.8% | [12] 78.8% | [13] 75.7% | [14] 107% | [15] 101% | [16] 105% | [17] 100% | [20] 92.2% | [19] 99.7%

Cc1cc(N2CCOCC2)nc(NCc2cc(Nc3ccnc4cc(Cl)ccc34)ccc2F)n1
active: [1] -61.6% | [2] 9.33% | [3] -72.7% | [4] -50.8% | [5] -14.7% | [6] -12.9% | [7] 3.58% | [8] -57.8% | [9] -10.4% | [10] -30.3% | [11] -41.3% | [12] -40.4% | [13] -48.9% | [14] -17.2% | [15] 3.65% | [16] -40.8% | [17] -14.1% | [18] -94.2% | [20] -14.2% | [19] -56.9%

O=C1c2cc3c(cc2-c2c1c1ccc(Cl)cc1c(=O)n2CCCN1CCOCC1)OCO3
inactive: [1] 100% | [2] 93.8% | [3] 46.3% | [4] 44.5% | [5] 103% | [6] 13.1% | [7] 21.4% | [8] 76.2% | [9] 20.7% | [12] 60.8% | [13] 70.9% | [14] 109% | [15] 91.9% | [16] 33.4% | [17] 82.6% | [18] 86.5% | [19] 45.9%
active: [10] 8.7% | [11] 4.71%

COc1ccc(CCNc2nc3c(c(=O)n(Cc4ccc(Br)cc4)c(=O)n3C)n2C)cc1OC
inactive: [1] 93% | [2] 83.7% | [3] 91.1% | [4] 70.6% | [5] 111% | [6] 89.7% | [7] 85.6% | [8] 92.6% | [9] 99.7% | [10] 88.2% | [11] 98.9% | [12] 78.5% | [13] 90.5% | [14] 94% | [15] 80.1% | [16] 94.9% | [17] 83.2% | [20] 91.1% | [19] 82.9%

Cc1ccc2c(c1)C(=O)/C(=C/c1cccc(OCC(=O)c3ccc(Cl)cc3)c1)CS2
active: [9] -2.6% | [11] 9.06% | [12] -27%
inactive: [1] 58.2% | [2] 91.9% | [3] 88.4% | [4] 71.2% | [5] 93% | [6] 99.6% | [7] 89.2% | [8] 80.4% | [10] 19.1% | [13] 69.7% | [14] 105% | [15] 104% | [16] 115% | [18] 98.1% | [20] 99.9% | [19] 54.4%
